Measurements as given in PubChem BioAssay (EPA / NIEHS).
Inconclusive results are not listed. Calls of active or inactive are those of the source. The calls were made as follows, unless noted: active = hit-call score of the fitted dose curve at least 0.9, where 1 is the maximum; inconclusive = response in the unintended direction; inactive = score below 0.9.

Assays:
[1] = target: human Thyroid Receptor Alpha (TRa), THRA (gene 7067) (UniProt P10827); experiment: NVS_NR_hTRa_Antagonist: NovaScreen (NVS) Nuclear Receptor Binding Assay for human Thyroid Receptor Alpha Antagonism (TRa) (AID 2283362);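 also: activity is loss of signal relative to DMSO baseline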
human Thyroid Receptor Alpha (TRa), THRA (gene 7067), sequence (P10827 whole entry, looked up): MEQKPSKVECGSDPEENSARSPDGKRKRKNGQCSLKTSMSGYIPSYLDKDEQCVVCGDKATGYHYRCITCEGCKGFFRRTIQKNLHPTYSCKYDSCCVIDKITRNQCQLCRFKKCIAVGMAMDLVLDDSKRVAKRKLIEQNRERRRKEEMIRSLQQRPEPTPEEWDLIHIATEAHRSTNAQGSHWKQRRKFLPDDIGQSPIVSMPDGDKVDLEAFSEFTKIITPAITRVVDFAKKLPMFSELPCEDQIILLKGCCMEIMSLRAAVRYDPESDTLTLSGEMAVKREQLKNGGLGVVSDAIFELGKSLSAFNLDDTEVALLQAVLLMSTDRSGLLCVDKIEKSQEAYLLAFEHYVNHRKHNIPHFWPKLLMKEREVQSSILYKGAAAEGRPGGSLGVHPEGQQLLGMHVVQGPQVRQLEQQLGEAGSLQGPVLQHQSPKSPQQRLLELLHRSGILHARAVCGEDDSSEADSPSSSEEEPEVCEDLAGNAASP
Outline: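 Cell-free binding assay on extracted receptor protein, read 1 h after chemical dosing by AlphaLISA chemiluminescence; loss of signal relative to DMSO baseline marks antagonism. Primary screen ran in duplicate at 25 uM, with concentration series for actives.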

[2] = target: Nuclear receptor subfamily 1 group I member 2 (Homo sapiens) (UniProt O75469); experiment: NVS_NR_hPXR: NovaScreen (NVS) Nuclear Receptor Binding Assay for human Pregnane X Receptor (PXR) (AID 2283365);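 also: a drop in FRET signal versus DMSO baseline means the compound binds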
Nuclear receptor subfamily 1 group I member 2 (Homo sapiens), sequence (O75469 whole entry, looked up): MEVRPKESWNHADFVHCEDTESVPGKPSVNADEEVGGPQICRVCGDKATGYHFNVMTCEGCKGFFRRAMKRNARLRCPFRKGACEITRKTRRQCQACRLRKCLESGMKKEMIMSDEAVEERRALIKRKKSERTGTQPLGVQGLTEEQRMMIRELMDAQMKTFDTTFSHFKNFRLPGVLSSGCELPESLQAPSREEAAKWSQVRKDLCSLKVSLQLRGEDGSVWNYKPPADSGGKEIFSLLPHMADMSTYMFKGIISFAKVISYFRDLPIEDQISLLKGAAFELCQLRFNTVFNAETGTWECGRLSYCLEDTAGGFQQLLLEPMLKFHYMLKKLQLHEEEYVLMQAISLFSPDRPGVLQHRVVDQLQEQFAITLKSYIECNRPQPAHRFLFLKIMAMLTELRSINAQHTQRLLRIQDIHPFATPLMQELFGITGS
Outline: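 Cell-free binding assay with extracted human PXR protein, read by TR-FRET 2 h after dosing; loss of signal relative to DMSO baseline indicates binding. Primary screen at 25 uM in duplicate, actives retested in concentration series.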

[3] = target: Peroxisome proliferator-activated receptor gamma (Homo sapiens) (UniProt P37231); experiment: NVS_NR_hPPARg: NovaScreen (NVS) Nuclear Receptor Binding Assay for human Peroxisome Proliferator-activated Receptor gamma (PPARg) (AID 2283370)
Peroxisome proliferator-activated receptor gamma (Homo sapiens), sequence (P37231 whole entry, looked up, the tested form may be a part): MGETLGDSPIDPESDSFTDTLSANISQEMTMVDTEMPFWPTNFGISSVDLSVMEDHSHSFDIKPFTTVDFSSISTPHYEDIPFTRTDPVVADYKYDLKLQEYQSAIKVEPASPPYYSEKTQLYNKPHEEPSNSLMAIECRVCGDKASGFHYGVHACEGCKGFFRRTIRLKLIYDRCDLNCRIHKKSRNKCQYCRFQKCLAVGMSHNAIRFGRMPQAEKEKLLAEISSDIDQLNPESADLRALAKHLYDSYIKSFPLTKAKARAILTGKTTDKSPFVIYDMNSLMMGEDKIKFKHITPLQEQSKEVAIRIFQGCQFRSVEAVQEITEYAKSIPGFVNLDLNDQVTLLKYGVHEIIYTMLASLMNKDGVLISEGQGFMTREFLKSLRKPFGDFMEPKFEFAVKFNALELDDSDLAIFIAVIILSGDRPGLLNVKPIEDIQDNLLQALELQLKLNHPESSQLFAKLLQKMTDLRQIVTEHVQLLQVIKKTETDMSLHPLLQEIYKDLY
Outline: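 Cell-free binding to extracted PPARg protein, read by fluorescence polarization 2 h after dosing; loss of signal relative to DMSO baseline marks displacement. Primary screen in duplicate at 25 uM, actives retested in concentration series.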

[4] = target: Estrogen receptor beta (Homo sapiens) (UniProt Q92731); experiment: OT_ER_ERbERb_1440: Odyssey Thera (OT) 24-hour HEK293T Protein-Complementation Assay for Estrogen Receptor-beta/-beta Homodimer (AID 2283380);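 also: fluorescence gain from ER beta LBD homodimer complementation read by laser scanning cytometry; scored as signal increase over DMSO baseline for both agonists and antagonists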
Estrogen receptor beta (Homo sapiens), sequence (Q92731 whole entry, looked up, the tested form may be a part): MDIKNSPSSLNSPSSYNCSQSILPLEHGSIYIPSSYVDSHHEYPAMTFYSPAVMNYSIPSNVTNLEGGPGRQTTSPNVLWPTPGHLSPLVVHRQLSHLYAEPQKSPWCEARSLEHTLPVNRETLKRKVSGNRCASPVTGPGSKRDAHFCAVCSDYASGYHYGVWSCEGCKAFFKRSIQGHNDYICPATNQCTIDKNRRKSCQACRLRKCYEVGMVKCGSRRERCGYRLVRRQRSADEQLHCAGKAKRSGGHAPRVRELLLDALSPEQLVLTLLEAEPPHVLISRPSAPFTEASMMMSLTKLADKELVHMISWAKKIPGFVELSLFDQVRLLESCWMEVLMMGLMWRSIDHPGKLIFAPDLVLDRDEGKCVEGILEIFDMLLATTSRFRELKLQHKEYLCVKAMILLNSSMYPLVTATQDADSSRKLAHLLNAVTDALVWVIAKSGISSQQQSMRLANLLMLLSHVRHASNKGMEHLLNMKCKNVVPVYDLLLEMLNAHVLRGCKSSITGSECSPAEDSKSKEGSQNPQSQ
Outline: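 Fluorescence increase, nuclear for agonists or whole-cell for antagonists, relative to DMSO vehicle, quantified by laser scanning cytometer after fixation and Draq5 staining. Readout from 24 h treatment of HEK293T cells carrying complementation-paired ER beta LBD (aa 310-547).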

[5] = target: Estrogen receptor (Homo sapiens) (UniProt P03372); experiment: OT_ERa_GFPERaERE_0480: Odyssey Thera (OT) 8-hour HeLa Transcription Induction Assay for Estrogen Receptor (AID 2283381; active = hit-call score of the fitted dose curve at least 0.9, where 1 is the maximum; inactive = score below 0.9)
Estrogen receptor (Homo sapiens), sequence (P03372 whole entry, looked up): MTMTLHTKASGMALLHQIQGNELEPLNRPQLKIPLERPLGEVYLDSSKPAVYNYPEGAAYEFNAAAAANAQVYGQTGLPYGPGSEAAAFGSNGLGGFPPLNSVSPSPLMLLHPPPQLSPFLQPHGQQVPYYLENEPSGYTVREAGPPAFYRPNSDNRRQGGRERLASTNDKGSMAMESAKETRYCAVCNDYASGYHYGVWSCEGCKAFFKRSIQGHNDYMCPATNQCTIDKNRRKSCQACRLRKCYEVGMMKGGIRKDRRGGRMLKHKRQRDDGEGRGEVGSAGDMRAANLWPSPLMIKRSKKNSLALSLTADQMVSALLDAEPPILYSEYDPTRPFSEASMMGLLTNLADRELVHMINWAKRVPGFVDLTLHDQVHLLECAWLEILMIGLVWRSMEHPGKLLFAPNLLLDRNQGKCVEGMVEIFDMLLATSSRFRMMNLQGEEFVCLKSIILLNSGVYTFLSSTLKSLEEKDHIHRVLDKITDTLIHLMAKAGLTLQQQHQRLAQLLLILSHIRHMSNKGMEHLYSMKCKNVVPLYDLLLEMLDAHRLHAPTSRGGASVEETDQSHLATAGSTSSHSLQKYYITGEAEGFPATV
Outline: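 Fluorescence microscopy with high-content image analysis measures ERE-driven GFP induction in HeLa cells at 8 h post-dose. Increases fitted against DMSO baseline.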

[6] = target: Estrogen receptor (Homo sapiens) (UniProt P03372); experiment: OT_ERa_GFPERaERE_0120: Odyssey Thera (OT) 2-hour HeLa Transcription Induction Assay for Estrogen Receptor (AID 2283382)
Outline: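 Fluorescence-microscopy images of the GFP-ERα/ERE reporter, scored by high-content image algorithms, give the readout. HeLa exposure lasted 2 h, and only signal increase over DMSO was fitted.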

[7] = target: Retinoic acid receptor RXR-alpha (Homo sapiens) (UniProt P19793); experiment: OT_NURR1_NURR1RXRa_0480: Odyssey Thera (OT) 8-hour HEK293T Protein Complementation Assay for Nurr1/retinoid X receptor (RXR) (AID 2283385)
Retinoic acid receptor RXR-alpha (Homo sapiens), sequence (P19793 whole entry, looked up, the tested form may be a part): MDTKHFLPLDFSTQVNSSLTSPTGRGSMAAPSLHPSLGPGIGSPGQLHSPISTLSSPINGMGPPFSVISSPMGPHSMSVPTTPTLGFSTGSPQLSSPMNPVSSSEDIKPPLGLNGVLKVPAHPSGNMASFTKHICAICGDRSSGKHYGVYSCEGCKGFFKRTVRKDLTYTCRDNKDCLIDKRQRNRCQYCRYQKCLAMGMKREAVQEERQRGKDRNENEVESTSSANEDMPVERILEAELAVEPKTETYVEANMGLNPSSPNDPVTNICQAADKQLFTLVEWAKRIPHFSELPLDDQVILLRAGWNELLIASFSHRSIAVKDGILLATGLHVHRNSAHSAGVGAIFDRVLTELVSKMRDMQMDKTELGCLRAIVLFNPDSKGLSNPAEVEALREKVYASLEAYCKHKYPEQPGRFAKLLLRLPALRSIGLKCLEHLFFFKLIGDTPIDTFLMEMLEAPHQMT
Outline: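 Interaction of Nurr1 with RXRα read as reconstituted reporter fluorescence in a HEK293T fragment-complementation system, 8 h post-treatment; increase over DMSO baseline analysed.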

[8] = target: Peroxisome proliferator-activated receptor gamma (Homo sapiens) (UniProt P37231); experiment: OT_PPARg_PPARgSRC1_0480: Odyssey Thera (OT) 8-hour Protein-Complementation Assay for Peroxisome Proliferator-activated Receptor Gamma / SRC-1 Co-activator (AID 2283387);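 also: nuclear to cytoplasmic split Venus YFP fluorescence ratio reporting PPARg SRC-1 interaction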
Outline: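 Protein-fragment complementation in HEK293T: Venus YFP halves (residues 1-158, 159-239, mutated to IFP1/IFP2) fused to PPARg/SRC-1. 8 h exposure; N/C ratio at 488 nm; DMSO negative control.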

[9] = target: guinea pig Sigma Receptor, Non-selective Binding, SIGMAR1 (gene 100135589) (UniProt Q60492); experiment: NVS_OR_gSIGMA_NonSelective: NovaScreen (NVS) Nuclear Receptor Binding Assay for guinea pig Sigma Receptor, Non-selective Binding (AID 2283367)
guinea pig Sigma Receptor, Non-selective Binding, SIGMAR1 (gene 100135589), sequence (Q60492 whole entry, looked up): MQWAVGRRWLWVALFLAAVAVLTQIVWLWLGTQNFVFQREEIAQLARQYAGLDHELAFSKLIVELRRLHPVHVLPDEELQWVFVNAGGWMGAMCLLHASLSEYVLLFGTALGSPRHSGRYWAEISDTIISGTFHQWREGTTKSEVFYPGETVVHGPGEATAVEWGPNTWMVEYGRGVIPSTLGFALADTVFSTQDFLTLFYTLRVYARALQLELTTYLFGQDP
Outline: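 Guinea pig brain membrane sigma sites were labelled with a radioligand, and bound radioactivity was counted after filtration 1 h post-dose. Compounds were screened at 25 uM in duplicate, then retested as concentration series when active.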

[10] = target: Bile acid receptor (Homo sapiens) (UniProt Q96RI1); experiment: OT_FXR_FXRSRC1_0480: Odyssey Thera (OT) 8-hour HEK293T Protein-Complementation Assay for Farnesoid X receptor/SRC-1 Co-activator (AID 2283383)
Bile acid receptor (Homo sapiens), sequence (Q96RI1 whole entry, looked up, the tested form may be a part): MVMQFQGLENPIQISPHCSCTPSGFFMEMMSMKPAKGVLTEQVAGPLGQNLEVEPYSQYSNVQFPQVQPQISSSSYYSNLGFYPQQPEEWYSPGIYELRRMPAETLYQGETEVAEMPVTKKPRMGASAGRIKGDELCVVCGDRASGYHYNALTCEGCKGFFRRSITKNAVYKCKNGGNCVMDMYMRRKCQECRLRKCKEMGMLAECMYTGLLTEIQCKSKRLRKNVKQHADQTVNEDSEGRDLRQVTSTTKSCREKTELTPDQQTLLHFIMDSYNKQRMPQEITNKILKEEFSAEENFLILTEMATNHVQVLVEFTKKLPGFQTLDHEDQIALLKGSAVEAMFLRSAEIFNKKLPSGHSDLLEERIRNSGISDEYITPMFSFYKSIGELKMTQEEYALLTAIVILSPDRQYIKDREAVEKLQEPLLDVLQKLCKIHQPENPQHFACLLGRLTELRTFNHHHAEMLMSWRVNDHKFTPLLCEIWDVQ
Outline: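 Binding of FXR to coactivator SRC-1 was read as fluorescence from a reconstituted split reporter in HEK293T cells, 8 h after chemical addition. Only increases in signal versus DMSO were fit.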

[11] = target: Agonist Androgen Response Element (ARE), AR (gene 367) (UniProt P10275); experiment: OT_AR_ARELUC_AG_1440: Odyssey Thera (OT) 24-hour CHO-K1 Luciferase Assay for Agonist Androgen Response Element (ARE) (AID 2283379)
Agonist Androgen Response Element (ARE), AR (gene 367), sequence (P10275 whole entry, looked up): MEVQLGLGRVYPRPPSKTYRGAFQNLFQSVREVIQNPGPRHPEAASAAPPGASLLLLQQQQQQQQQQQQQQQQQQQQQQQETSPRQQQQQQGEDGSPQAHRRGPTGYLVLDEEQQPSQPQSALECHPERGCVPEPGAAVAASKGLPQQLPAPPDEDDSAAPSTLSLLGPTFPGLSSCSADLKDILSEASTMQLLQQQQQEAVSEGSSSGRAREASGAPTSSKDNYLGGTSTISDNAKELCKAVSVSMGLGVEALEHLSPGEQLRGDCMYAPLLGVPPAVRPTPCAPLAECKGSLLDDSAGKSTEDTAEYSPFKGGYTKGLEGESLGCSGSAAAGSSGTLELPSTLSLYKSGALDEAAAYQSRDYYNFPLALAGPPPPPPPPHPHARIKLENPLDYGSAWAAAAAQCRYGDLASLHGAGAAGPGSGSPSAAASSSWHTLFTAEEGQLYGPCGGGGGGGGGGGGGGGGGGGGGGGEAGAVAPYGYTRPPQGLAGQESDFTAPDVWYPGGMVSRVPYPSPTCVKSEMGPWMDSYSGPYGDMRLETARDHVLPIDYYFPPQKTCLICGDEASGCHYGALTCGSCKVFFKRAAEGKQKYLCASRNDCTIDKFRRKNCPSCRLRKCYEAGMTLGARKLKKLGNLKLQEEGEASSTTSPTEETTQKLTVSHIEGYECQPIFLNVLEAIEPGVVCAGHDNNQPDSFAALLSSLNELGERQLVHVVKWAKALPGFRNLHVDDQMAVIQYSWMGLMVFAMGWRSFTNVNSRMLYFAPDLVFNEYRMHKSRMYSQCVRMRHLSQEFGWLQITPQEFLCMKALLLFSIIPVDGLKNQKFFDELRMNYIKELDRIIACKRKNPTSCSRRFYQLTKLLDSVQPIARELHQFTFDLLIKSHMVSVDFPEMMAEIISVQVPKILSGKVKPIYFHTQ
Outline: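 Readout: luciferase bioluminescence from CHO-K1 ARE-luc cells, measured 24 h post-dosing; agonism = increased mean luminescence vs DMSO controls, fitted in positive direction.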

[12] = target: Bile acid receptor (Homo sapiens) (UniProt Q96RI1); experiment: OT_FXR_FXRSRC1_1440: Odyssey Thera (OT) 24-hour HEK293T Protein-Complementation Assay for Farnesoid X receptor/SRC-1 Co-activator (AID 2283384)
Outline: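 Protein-fragment complementation: FXR and SRC-1 fused to reporter fragments that reassemble on interaction, read by fluorescence intensity. Human HEK293T cells measured 24 h post-dose; positive-direction fit versus DMSO.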

[13] = target: Retinoic acid receptor RXR-alpha (Homo sapiens) (UniProt P19793); experiment: OT_NURR1_NURR1RXRa_1440: Odyssey Thera (OT) 24-hour HEK293T Protein Complementation Assay for Nurr1/retinoid X receptor (RXR) (AID 2283386)
Outline: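 Gain in fluorescence, fitted relative to DMSO, reflects Nurr1–RXRα association in HEK293T cells after 24 h dosing. Bait and prey are each linked to a reporter-protein fragment that reassembles on interaction.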

Measured: AC50

O=C(Nc1ccc2c(O)c(N=Nc3ccc(N=Nc4ccc(S(=O)(=O)O)cc4)cc3)c(S(=O)(=O)O)cc2c1)c1ccccc1
active: [1] 9.08 µM | [2] 1.19 µM
inactive: [3] | [4] | [5] | [6] | [7] | [8]

CCOCCOCCOCC
active: [9] 4.87 µM

C1=CC2C3C=CC(C3)C2C1 (stereo not given)
inactive: [4] | [10] | [7]
active: [9] 13 µM | [3] 2.39 µM

c1ccc2[nH]cnc2c1
inactive: [9]

CC(C)NCC(O)COc1ccc(CC(N)=O)cc1 (stereo not given)
inactive: [3] | [5] | [6] | [7] | [8]

CCCCC(CC)COC(C)=O (stereo not given)
inactive: [2] | [4] | [7] | [8]

CC(=O)O[C@H]1C[C@@H]2CC[C@@]1(C)C2(C)C
inactive: [3] | [4] | [10] | [7] | [8]
active: [11] 31.8 µM

CC(C=O)Cc1ccc(C(C)(C)C)cc1 (stereo not given)
active: [9] 2.97 µM
inactive: [4] | [12] | [7] | [8]

O=C(O)c1ccc(O)cc1
inactive: [2] | [12] | [13] | [8]

CCOC(=O)c1ccc(N)cc1
active: [3] 41.6 µM | [12] 20.2 µM | [13] 31.8 µM
inactive: [4] | [10] | [7] | [8]

CC(C)C[C@H](NC(=O)OCC1c2ccccc2-c2ccccc21)C(=O)O
active: [3] 46.6 µM

Nc1ccccc1[N+](=O)[O-]
inactive: [3] | [4] | [10] | [12] | [7] | [8]

OCCc1ccccc1
inactive: [2] | [12] | [13] | [8]

C=C[Si]1(C)O[Si](C)(C=C)O[Si](C)(C=C)O[Si](C)(C=C)O1 (stereo not given)
inactive: [3] | [4] | [7] | [13] | [8]

CN(C)c1cccc(O)c1
inactive: [3] | [4] | [13] | [8]

O=P(O)(O)O
inactive: [2] | [4] | [7] | [8]
